# Assay results: PubChem BioAssay AID651567 (National Center for Advancing Translational Sciences (NCATS), 2012)
# Out of some 1,200 compounds screened, about 10 (0.8%) were called active. About 4% were inconclusive and are not listed. Calls come from the whole dose curve; as a rule, active = well fitted inhibition curve with a large enough effect; inconclusive = small, poorly fitted or top-dose-only effect; inactive = no such curve, though single readings can be large or run the other way. For the sample, actives were picked, then their nearest neighbours and some compounds at random.
# Assay: qHTS Assay to Find Inhibitors of Chronic Active B-Cell Receptor Signaling: Hit Validation in OCI-Ly3 Assay
# Conditions: OCI-Ly3 IkB-luciferase reporter, Chroma-Glo luminescence, 4 h; series mostly up to 46.1 µM; activity change, negative = inhibition: at the top concentration
# Text: Diffuse large B-cell lymphoma (DLBCL) is the most common category of non-Hodgkin lymphoma, with ~20,000 new cases per year in the United States. DLBCL should be regarded as a collection of different neoplasms. Microarray gene expression analysis has defined two principal types of DLBCL, named for their similarity to normal B cell stages or activation states: a germinal center B-cell (GCB) type, and an activated B-cell (ABC) type. In ABC-DLBCL, a constitutive high-level activity of the NF-kappaB family of transcription factors has been observed (1) and NF-kappaB target genes are more highly expressed in ABC primary tumors than in GCB tumors. Functional studies have shown a constitutive high-level activity of the IkappaB (inhibitor of kappa-B) kinase (IKK) complex. […] Further analysis of DLBCL primary tumors for NF-kappaB target gene expression imply that although CARD11 is required for constitutive IKK activity in all ABC-DLBCL lines, mutations in CARD11 may be the root cause of IKK activation only in lines or tumors with such mutations. In other words, CARD11 mutations may explain NF-kappaB activation in only 10% of ABC-DLBCL cases. […] This process has been termed 'chronic active BCR signaling' (CABS). The goal of this screen is to find small-molecule inhibitors of the CABS pathway found in ABC-DLBCL lines using a cell-based assay that measures IkappaBalpa stability, which has already been extensively validated in the OCI-Ly3 line (PubChem AID:445; REF: 4). […] Hits from the primary screen were tested in this selectivity secondary assay. NIH Molecular Libraries Probe Production Network [MLPCN] NIH Chemical Genomics Center [NCGC] MLPCN Grant: R03 DA031086 PI Name: Dr. R. Eric Davis
# Cells were seeded in 1536-well plates at 5000 cells/3ul in IMDM medium containing 0.5% FBS, w/o phenol red, L-glutamine, 25 mM HEPES, 3 mg/ml sodium bicarbonate. After centrifugation for 1 min. at 1000 rpm, 23 nl of compounds or DMSO were delivered to each well using a pin tool. Then 1ul 80ng/ml doxycycline was dispensed into white solid 1536-well plates and the plates were incubated at 37C/5% C02 in a cell incubator for 4 hrs. Then 4 ul Chroma-Glo luminescent substrate mix (Promega) was added to each well. The plate was incubated at R.T. for 10-15 min. The plates were measured on a ViewLux plate reader for green luminescence (540/20 nm filter) and red luminescence (618/8 nm filter). The green and red luminescent signals were corrected for red and green luminescence filter overlap using previously determined filter calibration constants (determined using the procedure outlined in the Promega Technical Manual). The %Activity was determined from the ratio of corrected green/red luminescent values. Green luminescent and ratio %Activity was determined by normalizing to the difference in signal between basal cells (0% Activity) and cells incubated with 10 uM of the proteasome inhibitor MG-132 (100% Activity). Red luminescent %Activity was normalized to the difference between red luminesence in basal cells (0%Activity) and zero luminescence (-100% Activity). Concentration-response curves were fitted to the signals arising from the green luminescence (I-kappa-B-alpha-luciferase fusion; IkB-luc) and the red luminescence (unfused luciferase; luc) as well as the calculated ratio. The concentration-effect curves were then classified based on curve quality (r2), response magnitude and degree of measured activity. Compounds were then categorized based on their concentration-response curves for all three datasets (Ikb-luc, luc and ratio).
# % is set by controls: 0 for no effect and ±100 for the full control effect; potency is the fitted concentration of half-maximal effect.
SMILES,"activity change, negative = inhibition",Potency
CCOC(=S)SCC(=O)Nc1nc(-c2ccc(Br)cc2)cs1,-1.99% (inactive),–
COc1cc(/C=C\C(=O)OCn2nnc3ccccc3c2=O)cc(OC)c1OC,-4.34% (inactive),–
C=C1C(O)[C@@H]2O[C@]3(CC[C@H](/C=C/C(C)[C@@H]4CC(C)=CC5(O[C@H](C[C@@](C)(O)CO)CCC5O)O4)O3)CC[C@H]2O[C@@H]1C(O)CC(C)[C@H]1OC2(CCCCO2)CCC1C (some centres not stated),-6.02% (inactive),–
CC[C@]12c3[nH]c4cc(CCC(=O)N(C)C)ccc4c3CCN1C(=O)[C@@H](CC(=O)NCC13CC4CC(CC(C4)C1)C3)C[C@@H]2C(=O)N1CCN(C(=O)c2ccco2)CC1,-3.16% (inactive),–
COC(=O)c1ccc(C)c(NS(=O)(=O)c2ccc3c(c2)OCCO3)c1,-3.3% (inactive),–
O=C(CNC(=O)c1ccco1)N=Nc1c(O)n(CCc2ccccc2)c2ccccc12,-1.99% (inactive),–
COc1ccc(CN2C[C@H]3CCCN3c3cc(Br)ccc3S2(=O)=O)cc1,-3.64% (inactive),–
COc1cccc(C2NC(=S)NC(C)=C2C(=O)c2ccccc2)c1OC (configuration not stated),-1.95% (inactive),–
CCOC(=O)CSc1nc(C)c2cccc(C)c2n1,0.225% (inactive),–
CCOc1ccc(Nc2cc(C)nc(-n3nc(C)cc3C)n2)cc1,-3.94% (inactive),–
Cc1noc(C)c1CSc1nc2[nH]ncc2c(=O)n1-c1ccccc1,-5.84% (inactive),–
Fc1cccc2sc(Nc3nnc(-c4ccccc4)o3)nc12,21.3% (inactive),–
CCOc1ccc2c(c1)C(C)=CC(C)(C)N2S(=O)(=O)c1ccc(NC(C)=O)cc1,-3.37% (inactive),–
CCn1c(O)c(N=NC(=S)NCC2CCCO2)c2ccccc21 (configuration not stated),–,20.6 µM (active)
CCOC(=O)c1ccc(-c2c(-c3cc(OC)c(OC)c(OC)c3)noc2C)cc1F,-3.94% (inactive),–
C=CCNc1ncnc2c1ncn2C1OC(CO)C(O)C1O (configuration not stated),-1.82% (inactive),–
CC1=CC(C)(C)N2C(=O)C(=O)c3cc(OC(=O)c4ccco4)cc1c32,-12.4% (inactive),–
Cc1ccc2[nH]c(-c3cccc(F)c3)cc(=O)c2c1,-3.54% (inactive),–
Cc1cc(C)c(S(=O)(=O)Nc2ccc3c4c(cccc24)CC3)c(C)c1,-5.19% (inactive),–
COc1cc(/C=C/c2ccc3cccc(O)c3n2)cc(Br)c1OC,–,10.3 µM (active)
O=C1N/C(=C/c2ccc(N3CCOCC3)o2)C(=O)N1c1cccc(Cl)c1,-6% (inactive),–

SMILES,"activity change, negative = inhibition",Potency
CC(Oc1ccc(Br)cc1)c1nc2c3ccccc3nc(=S)n2[nH]1 (configuration not stated),349% (inactive),–
Cc1ccc(NC(=S)NNC(=S)Nc2ccc(C)cc2C)cc1,-5.8% (inactive),–
CCOC(=O)C1CCN(S(=O)(=O)c2c(Cl)ccc3nonc23)CC1,1.28% (inactive),–
Cc1cccc(N(C)S(=O)(=O)c2ccc(-c3cnc(C4CC4)o3)cc2)c1,-6.59% (inactive),–
Cc1cccc(Cn2cc(/C=C/[N+](=O)[O-])c3ccccc32)c1,-2.08% (inactive),–
ClCc1nc2ccccc2c2ccccc12,–,13 µM (active)
Cc1c(CCC(=O)N[C@@H](CCCNC(N)=O)C(=O)O)c(=O)oc2cc3oc4c(c3cc12)CCCC4,-0.014% (inactive),–
COc1ccc(COC(=O)C2=C(C)NC(=O)NC2c2cc(Br)c(O)c(OC)c2)cc1 (configuration not stated),0.378% (inactive),–
Cc1ccc2nc(NC(=O)c3ccccn3)sc2c1,14.4% (inactive),–
Oc1ccccc1/C=N/Nc1ccnc(SCc2ccccc2)n1,0.375% (inactive),–
CCN(CC)c1ccc2c(C)c(CO)c(=O)oc2c1,-0.0824% (inactive),–
COc1ccc(-c2noc(CSc3nc(N)c(-c4ccccc4)c(=O)[nH]3)n2)cc1,-0.936% (inactive),–
CCCCC[C@H](O)/C=C/[C@@H]1[C@@H](C/C=C\CCCC(=O)O)[C@@H](O)C[C@H]1O,-0.871% (inactive),–
CC1=Nc2cc(C(=O)NCc3ccco3)ccc2Sc2ccc(C)cc21,-2.52% (inactive),–
Cc1ccc(-c2cc(C(=O)N/N=C/c3c(C)nn(-c4ccccc4)c3C)[nH]n2)cc1,-14.7% (inactive),–
COc1cccc(Nc2sc(C(=O)c3ccc(Cl)cc3)c(N)c2C(=O)NCc2ccc(C)cc2)c1,-1.56% (inactive),–
O=C(/C=C/c1ccccc1Cl)c1cccnc1,-0.735% (inactive),–
COc1ccccc1C(=O)Nc1ccccc1SC(=O)c1ccccc1OC,-25.4% (inactive),–
CCCCOc1ccc(Br)cc1/C(C)=N/NC1=NCCN1,-0.15% (inactive),–
COc1ccccc1-c1nnc(Nc2nc3c(OC)cccc3s2)o1,14.5% (inactive),–
COc1cc2c(cc1OC)C(c1ccc(OC)c(OC)c1OC)CC(=O)N2 (configuration not stated),-0.252% (inactive),–
